Assay results taken from the supplement of paper PMC8728848.
Many of the other results were omitted from the sample, so the strongest signals are more common in it than they were.

How the values were obtained:
Experiment in all cases: glycan array binding signal (z-score within array); higher = stronger binding
Settings in all cases: glycan notation: IUPAC condensed, linker removed
[1] = biological target: Fuc(a1-2)Gal(b1-4)Glc6S
How it was run: (§1)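 Negative Z-scores can be read as non-binding. The Z-score is calculated within each array and then averaged across arrays of one protein sequence at different concentrations or buffers and across linkers. Arrays, 3228 in all, were curated from the Consortium for Functional Glycomics database and kept only where the protein sequence was available.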

[2] = biological target: Fuc(a1-2)[GalNAc(a1-3)]Gal(b1-4)Glc
How it was run: as §1

[3] = biological target: Gal(b1-3)Gal(b1-4)GlcNAc(b1-2)Man(a1-3)[Gal(b1-3)Gal(b1-4)GlcNAc(b1-2)Man(a1-6)]Man(b1-4)GlcNAc(b1-4)GlcNAc
How it was run: as §1

[4] = biological target: Gal(b1-3)GlcNAc(b1-2)Man(a1-3)[Gal(b1-3)GlcNAc(b1-2)Man(a1-6)]Man(b1-4)GlcNAc(b1-4)GlcNAc
How it was run: as §1

[5] = biological target: Gal(b1-3)[Fuc(a1-4)]GlcNAc
How it was run: as §1

[6] = biological target: Gal(b1-4)GlcNAc
How it was run: as §1

[7] = biological target: Gal(b1-4)GlcNAc(b1-3)Gal(b1-3)GlcNAc
How it was run: as §1

[8] = biological target: Gal3S(b1-3)GlcNAc
How it was run: as §1

[9] = biological target: Gal3S4S(b1-4)GlcNAc
How it was run: as §1

[10] = biological target: GalNAc(a1-3)Gal
How it was run: as §1

[11] = biological target: GalNAc(a1-3)GalNAc
How it was run: as §1

[12] = biological target: GalNAc(b1-3)Gal(a1-4)Gal(b1-4)GlcNAc
How it was run: as §1

[13] = biological target: GlcNAc(a1-4)Gal(b1-4)GlcNAc(b1-3)Gal(b1-4)[Fuc(a1-3)]GlcNAc(b1-3)Gal(b1-4)[Fuc(a1-3)]GlcNAc
How it was run: as §1

[14] = biological target: GlcNAc(b1-4)GlcNAc(b1-4)GlcNAc(b1-4)GlcNAc(b1-4)GlcNAc
How it was run: as §1

[15] = biological target: GlcNAc(b1-4)GlcNAc(b1-4)GlcNAc(b1-4)GlcNAc(b1-4)GlcNAc(b1-4)GlcNAc
How it was run: as §1

[16] = biological target: GlcNAc6S(b1-3)Gal(b1-4)GlcNAc
How it was run: as §1

[17] = biological target: Kdn(a2-3)Gal(b1-4)[Fuc(a1-3)]GlcNAc
How it was run: as §1

[18] = biological target: Man(a1-2)Man(a1-2)Man(a1-6)[Man(a1-3)]Man
How it was run: as §1

[19] = biological target: Man(a1-2)Man(a1-3)[Man(a1-2)Man(a1-6)]Man(a1-6)[Man(a1-2)Man(a1-2)Man(a1-3)]Man
How it was run: as §1

[20] = biological target: Man(a1-2)Man(a1-3)[Man(a1-2)Man(a1-6)]Man(a1-6)[Man(a1-3)[Man(a1-6)]Man(a1-6)]Man(b1-4)GlcNAc(b1-4)GlcNAc
How it was run: as §1

[21] = biological target: Man(a1-2)Man(a1-3)[Man(a1-6)]Man(a1-6)[Man(a1-2)Man(a1-3)]Man(b1-4)GlcNAc(b1-4)GlcNAc
How it was run: as §1

[22] = biological target: Man(a1-2)Man(a1-6)[Man(a1-3)]Man(a1-6)[Man(a1-2)Man(a1-2)Man(a1-3)]Man(b1-4)GlcNAc(b1-4)GlcNAc
How it was run: as §1

[23] = biological target: Man(a1-3)[Man(a1-6)]Man
How it was run: as §1

[24] = biological target: Man(a1-3)[Man(a1-6)]Man(a1-6)[Man(a1-2)Man(a1-3)]Man(b1-4)GlcNAc(b1-4)GlcNAc
How it was run: as §1

[25] = biological target: Man(a1-3)[Man(a1-6)]Man(a1-6)[Man(a1-3)]Man(b1-4)GlcNAc(b1-4)GlcNAc
How it was run: as §1

[26] = biological target: Man(a1-3)[Man(a1-6)]Man(b1-4)GlcNAc(b1-4)GlcNAc
How it was run: as §1

[27] = biological target: Neu5Ac(a2-3)Gal(b1-4)GlcNAc6S
How it was run: as §1

[28] = biological target: Neu5Ac(a2-3)Gal(b1-4)[Fuc(a1-3)]GlcNAc
How it was run: as §1

[29] = biological target: Neu5Ac(a2-6)Gal(b1-4)GlcNAc
How it was run: as §1

[30] = biological target: Neu5Ac(a2-6)Gal(b1-4)GlcNAc(b1-2)Man(a1-3)Man(b1-4)GlcNAc(b1-4)GlcNAc
How it was run: as §1

[31] = biological target: Neu5Ac(a2-6)Gal(b1-4)GlcNAc(b1-3)Gal(b1-4)GlcNAc
How it was run: as §1

[32] = biological target: Fuc(a1-2)[Gal(a1-3)]Gal(b1-4)Glc
How it was run: as §1

[33] = biological target: Fuc(a1-2)[Gal(a1-3)]Gal(b1-4)GlcNAc(b1-2)Man(a1-3)[Fuc(a1-2)[Gal(a1-3)]Gal(b1-4)GlcNAc(b1-2)Man(a1-6)]Man(b1-4)GlcNAc(b1-4)GlcNAc
How it was run: as §1

[34] = biological target: Fuc(a1-2)[GalNAc(a1-3)]Gal
How it was run: as §1

[35] = biological target: Fuc(a1-2)[GalNAc(a1-3)]Gal(b1-4)GlcNAc(b1-2)Man(a1-3)[Fuc(a1-2)[GalNAc(a1-3)]Gal(b1-4)GlcNAc(b1-2)Man(a1-6)]Man(b1-4)GlcNAc(b1-4)GlcNAc
How it was run: as §1

[36] = biological target: Fuc(a1-2)[GalNAc(a1-3)]Gal(b1-4)GlcNAc(b1-3)Gal(b1-4)GlcNAc
How it was run: as §1

[37] = biological target: Fuc(a1-2)[GalNAc(a1-3)]Gal(b1-4)GlcNAc(b1-3)Gal(b1-4)GlcNAc(b1-3)Gal(b1-4)GlcNAc
How it was run: as §1

[38] = biological target: Fuc(a1-3)[Gal(b1-4)]GlcNAc
How it was run: as §1

[39] = biological target: Fuc(a1-3)[GalNAc(b1-4)]GlcNAc
How it was run: as §1

[40] = biological target: Gal(b1-3)GalNAc(a1-3)[Fuc(a1-2)]Gal(b1-4)Glc
How it was run: as §1

[41] = biological target: Gal(b1-3)GalNAc(a1-3)[Fuc(a1-2)]Gal(b1-4)GlcNAc
How it was run: as §1

[42] = biological target: Gal(b1-3)GlcNAc(a1-6)Gal(b1-4)GlcNAc
How it was run: as §1

[43] = biological target: Gal(b1-3)GlcNAc(b1-3)Gal(b1-4)GlcNAc(b1-6)[Gal(b1-3)GlcNAc(b1-3)]Gal(b1-4)Glc
How it was run: as §1

[44] = biological target: Gal(b1-4)GalNAc(a1-3)[Fuc(a1-2)]Gal(b1-4)GlcNAc
How it was run: as §1

[45] = biological target: Gal(b1-4)GlcNAc(b1-2)Man(a1-3)[GlcNAc(b1-2)Man(a1-6)]Man(b1-4)GlcNAc(b1-4)GlcNAc
How it was run: as §1

[46] = biological target: Gal(b1-4)GlcNAc(b1-2)Man(a1-6)Man(b1-4)GlcNAc(b1-4)GlcNAc
How it was run: as §1

[47] = biological target: Gal4S(b1-4)GlcNAc
How it was run: as §1

[48] = biological target: Gal6S(b1-3)GlcNAc
How it was run: as §1

[49] = biological target: GlcA(b1-3)GlcNAc
How it was run: as §1

[50] = biological target: GlcNAc(a1-4)Gal(b1-4)GlcNAc(b1-3)Gal(b1-4)Glc
How it was run: as §1

[51] = biological target: GlcNAc(b1-2)Man(a1-3)[GlcNAc(b1-4)][GlcNAc(b1-2)Man(a1-6)]Man(b1-4)GlcNAc(b1-4)GlcNAc
How it was run: as §1

[52] = biological target: GlcNAc(b1-2)[GlcNAc(b1-6)]Man(a1-6)[GlcNAc(b1-2)Man(a1-3)]Man(b1-4)GlcNAc(b1-4)GlcNAc
How it was run: as §1

[53] = biological target: GlcNAc(b1-2)[GlcNAc(b1-6)]Man(a1-6)[GlcNAc(b1-2)Man(a1-3)][GlcNAc(b1-4)]Man(b1-4)GlcNAc(b1-4)GlcNAc
How it was run: as §1

[54] = biological target: GlcNAc(b1-4)[GlcNAc(b1-6)]GalNAc
How it was run: as §1

[55] = biological target: Man(a1-2)Man(a1-3)Man
How it was run: as §1

[56] = biological target: Man(a1-6)Man
How it was run: as §1

[57] = biological target: Neu5Ac(a2-3)Gal
How it was run: as §1

[58] = biological target: Neu5Ac(a2-3)Gal(b1-3)GalNAc
How it was run: as §1

[59] = biological target: Neu5Ac(a2-3)Gal(b1-3)[Neu5Ac(a2-3)Gal(b1-4)]GlcNAc
How it was run: as §1

[60] = biological target: Neu5Ac(a2-3)Gal(b1-4)GlcNAc(b1-3)Gal(b1-4)GlcNAc(b1-3)Gal(b1-4)GlcNAc
How it was run: as §1

[61] = biological target: Neu5Ac(a2-3)Gal6S(b1-4)GlcNAc
How it was run: as §1

[62] = biological target: Neu5Ac(a2-6)Gal(b1-3)GlcNAc(b1-3)[Gal(b1-4)GlcNAc(b1-6)]Gal(b1-4)Glc
How it was run: as §1

B1: MVL (Microcystis viridis), Q9RHG4 (protein)
chain: MASYKVNIPAGPLWSNAEAQQVGPKIAAAHQGNFTGQWTTVVESAMSVVEVELQVENTGIHEFKTDVLAGPLWSNDEAQKLGPQIAASYGAEFTGQWRTIVEGVMSVIQIKYTF
glycan array binding signal (z-score) [1]: -0.234
glycan array binding signal (z-score) [2]: -0.201
glycan array binding signal (z-score) [3]: 1.85
glycan array binding signal (z-score) [4]: 1.51
glycan array binding signal (z-score) [5]: -0.232
glycan array binding signal (z-score) [6]: -0.227
glycan array binding signal (z-score) [7]: -0.23
glycan array binding signal (z-score) [8]: -0.239
glycan array binding signal (z-score) [9]: -0.243
glycan array binding signal (z-score) [10]: -0.231
glycan array binding signal (z-score) [11]: -0.243
glycan array binding signal (z-score) [12]: -0.243
glycan array binding signal (z-score) [13]: 0.006
glycan array binding signal (z-score) [14]: 0.051
glycan array binding signal (z-score) [15]: -0.006
glycan array binding signal (z-score) [16]: -0.119
glycan array binding signal (z-score) [17]: -0.121
glycan array binding signal (z-score) [18]: -0.183
glycan array binding signal (z-score) [19]: 7.38
glycan array binding signal (z-score) [20]: 5.26
glycan array binding signal (z-score) [21]: 2.01
glycan array binding signal (z-score) [22]: 6.83
glycan array binding signal (z-score) [23]: -0.232
glycan array binding signal (z-score) [24]: 2.68
glycan array binding signal (z-score) [25]: 2.72
glycan array binding signal (z-score) [26]: 1.59
glycan array binding signal (z-score) [27]: -0.238
glycan array binding signal (z-score) [28]: -0.23
glycan array binding signal (z-score) [29]: -0.241
glycan array binding signal (z-score) [30]: 0.179
glycan array binding signal (z-score) [31]: -0.236

B2: Gal 4 (Canis lupus) (protein)
chain: MAYVPAPGYQPTYNPTLPYNKPIPGGLSVGMSVYIQGITSEHMRRFCVNFVAGAHPGSDIAFHFNPRFDGWDKVVFNSHLGGKWGSEEKKRSMPFRKGTHFELVFMVLAEHYKVVVNGNPFYEFGHRLPLQLVTHLQVEGDVELQSINFIGGTQPLGQGPGHTQQQPSSLPTMEGPPVFNPPVPFRKRLQGGLTVRRTVIIKGFVPFTSKSFVINFMVESSGDLALHINPRLTEGLVVRNSCLNGSWGSEDRKLSYNPFIPGQFFDLSIRCGMDRFKVYANGQHLFDFSHRLLALQNVDMLEINGDVTLSYIQV
glycan array binding signal (z-score) [1]: 0.071
glycan array binding signal (z-score) [32]: 8.77
glycan array binding signal (z-score) [33]: 2.77
glycan array binding signal (z-score) [34]: -0.155
glycan array binding signal (z-score) [2]: 5.95
glycan array binding signal (z-score) [35]: 3.76
glycan array binding signal (z-score) [36]: 7.32
glycan array binding signal (z-score) [37]: 0.359
glycan array binding signal (z-score) [38]: -0.151
glycan array binding signal (z-score) [39]: -0.147
glycan array binding signal (z-score) [40]: 11.1
glycan array binding signal (z-score) [41]: 2.63
glycan array binding signal (z-score) [42]: -0.137
glycan array binding signal (z-score) [43]: -0.146
glycan array binding signal (z-score) [44]: 3.3
glycan array binding signal (z-score) [45]: -0.154
glycan array binding signal (z-score) [46]: -0.156
glycan array binding signal (z-score) [47]: -0.144
glycan array binding signal (z-score) [48]: -0.135
glycan array binding signal (z-score) [49]: 0.144
glycan array binding signal (z-score) [50]: -0.147
glycan array binding signal (z-score) [51]: -0.148
glycan array binding signal (z-score) [52]: -0.148
glycan array binding signal (z-score) [53]: -0.148
glycan array binding signal (z-score) [54]: -0.147
glycan array binding signal (z-score) [55]: -0.142
glycan array binding signal (z-score) [56]: -0.148
glycan array binding signal (z-score) [57]: -0.152
glycan array binding signal (z-score) [58]: -0.145
glycan array binding signal (z-score) [59]: -0.156
glycan array binding signal (z-score) [60]: -0.153
glycan array binding signal (z-score) [61]: -0.16
glycan array binding signal (z-score) [62]: -0.151
glycan array binding signal (z-score) [30]: -0.151
glycan array binding signal (z-score) [31]: -0.151
